# From PubChem BioAssay
# Pf growth 48h = inhibits P. falciparum growth in the first generation, 48 h | P. falciparum luciferase growth in erythrocytes, 48 h | AID 504832 | 310,000 compounds, 5.9% hits | Potency, µM (top dose mostly 28.7 µM), inactives show top-dose activity change, negative = inhibition, hits mostly inhibitors; note: potency is the fitted concentration of half-maximal effect
#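 Firefly luciferase activity from engineered P. falciparum reports growth; inhibitors lower the luminescent signal. Cultures contained 2% hematocrit erythrocytes at 0.1% final parasitemia.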
# Pf growth 96h = P. falciparum growth inhibition at 96 hours | Potency, µM (titrated, usually from 28.7 µM), without a hit: top-dose activity change, negative = inhibition, usual class: inhibitors | P. falciparum luciferase reporter growth, 96 h | 320,000 compounds, 6.9% hits; note: potency is the fitted concentration of half-maximal effect
#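 Luminescence readout: decreased luciferase signal marks inhibited growth of reporter-expressing P. falciparum in infected red cells (2% hematocrit, 0.05% parasitemia final), exposed to compound two generations (96 h, 37 C, 5% CO2).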
# HCV inh = HCV inhibition. Huh7.5.1 HCVcc-Cre infection, luciferase reporter, 44 h. AID 651820. Potency, µM (series often up to 41.8 µM), for the others: top-dose activity change, negative = inhibition, actives largely listed as inhibitors. 340,000 compounds, 3.4% hits; note: potency is the fitted concentration of half-maximal effect
#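 Seed cells (1,000/well) for 4 h; treat with compound and infect with HCVcc-Cre, moi about 0.5. Incubate 44 h, then detect luciferase activity.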
# HCMV antiviral = human cytomegalovirus inhibition; HFF cells, HCMV-luciferase reporter, 72 h; stronger effect = lower value; activity change, negative = inhibition, % at 57.5 µM; 410,000 compounds, 4.5% hits; in the data active = activity change below about -60%; inconclusive = no clear call, values can overlap the other calls; inactive = above about -39%
#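 Luciferase read-out from HCMV-luciferase-infected HFFs (MOI 1 PFU/cell) 72 h post infection at 37C; compounds added after 16 h cell attachment; activity normalized between buffer-only basal and Salinomycin (10uM) inhibitor controls.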
# Numbers without * were called inactive; ? = inconclusive; . = not tested or not shown; + = active, no number; [ ] = remark or other dose. Shown are actives, neighbours in structure and some others; about 13% of the full set was active somewhere. Unless noted, calls come from the whole dose curve; as a rule, active = well fitted inhibition curve with a large enough effect; inconclusive = small, poorly fitted or top-dose-only effect, or another doubt; inactive = no such curve, though single readings can be large or run the other way. % is set by controls: 0 for no effect and ±100 for the full control effect.
SMILES,Pf growth 48h,Pf growth 96h,HCV inh,HCMV antiviral
Cc1ccc(N(C(=O)Cn2nnc3ccccc32)C(C(=O)NCc2ccco2)c2cccnc2)cc1 (centres undefined),10µM*,?,-2%,-24
COCc1cc(C)nc(SCC(=O)NCc2ccco2)c1C#N,3%,9.3µM*,-3%,-13
CCNC(=O)NCc1cccc(Cl)c1,-1%,-16%,.,.
CC(C)(C)c1ccc(C(=O)N/C(=C\c2cccs2)C(=O)N2CCOCC2)cc1,-1%,-2%,15%,?
Cc1ccccc1-c1nc2c(c(SCc3cccc(Cl)c3)n1)Cc1c(CO)cnc(C)c1O2,.,.,.,11
CCOc1ccc(NC(=O)CC2Nc3cccc4cccc(c34)NC2=O)cc1 (centres undefined),.,.,.,14
Cc1ccccc1NC(=S)N(CCN1CCOCC1)Cc1ccccc1F,-5%,32%,14%,20
CC(C)CC(=O)Nc1cc(-c2ccccc2F)nn1-c1ccccc1,.,.,.,3
Cn1c(SCC(=O)NCc2cccs2)nnc1-c1ccc(S(=O)(=O)N2CCCC2)cc1,?,8.3µM*,-3%,-16
COc1cc2c(cc1OC)CN(C(=O)CN1CCN(S(=O)(=O)c3ccccc3)CC1)CC2,?,13µM*,7%,-23
Cn1c(C(C(=O)NCC2CCCO2)N(CCc2ccccc2)C(=O)Cn2nnc3ccccc32)nc2ccccc21 (centres undefined),?,?,11%,-65*
Cc1cc(NC(=O)c2cc3n(n2)C(C(F)(F)F)CC(c2ccco2)N3)no1 (centres undefined),.,10µM*,-7%,5
Cc1cccc(S(=O)(=O)N2CCN(Cc3ccc4c(c3)OCO4)CC2)c1,16%,0.74µM*,6%,-26
CC(=O)c1ccc(N2CCN(C(=O)C3CCCN3S(=O)(=O)c3cccc4nsnc34)CC2)cc1 (centres undefined),?,13µM*,16%,17
COc1cccc(CN2C(=O)c3ccccc3Sc3ccc(C(=O)NCc4ccccc4)cc32)c1,.,.,.,-12
CC(=O)Nc1sc2c(c1C(c1ccc(Cl)cc1)N1CCOCC1)CCCC2 (centres undefined),.,1.3µM*,1%,-94*
c1ccc2c(c1)[nH]c1c(C3=NCCC3)nccc12,.,.,.,-1
Cc1ccc(OCc2nc(-c3ccc(C(=O)N4CCN(c5cccc(C(F)(F)F)c5)CC4)cc3)oc2C)cc1,.,.,.,1
O=C(Nc1ccc(N2CCN(C(=O)c3ccc(Cl)cc3)CC2)cc1)c1cc2ccccc2o1,.,5.9µM*,13%,-32
COc1ccccc1NC(=O)Cn1cc(C(=O)c2ccncc2)c(=O)c2cc(C)ccc21,.,.,.,28
COc1ccccc1CNc1ccc(N2CCCCC2)cc1,?,?,31%,.
C/C(CCN1CCCCc2nc(C)c(C)cc21)=N\O[C@@H](C)CN1CCCCc2nc(C)c(C)cc21,13µM*,12µM*,-1%[8.37 µM],.
O=C(C(=O)N1CCN(c2cccc(Cl)c2)CC1)N1CCCCC1,22%,1%,20%,13
Cc1cccc(NC(=O)Cn2c(=O)c3cccn3c3ccccc32)c1C,.,.,.,-16
O=C(CCC(=O)N1CCSc2ccccc21)NCc1ccccc1Cl,.,.,.,-62*
SMILES,Pf growth 48h,Pf growth 96h,HCV inh,HCMV antiviral
COc1ccc(C2(c3ccc(OC)cc3)NC(=O)N(CC(=O)N(C)C3CCC(C)CC3)C2=O)cc1 (centres undefined),10µM*,?,?,-16
CC(Sc1nncn1C)C(=O)Nc1ccc(Cl)cn1 (centres undefined),31%,48%,1%,-32
O=C(NCCCSc1ccccc1)c1cc(Cl)ccc1O,?,12µM*,?,-84*
O=C(CCl)Nc1cc(SCC(O)CO)cc([N+](=O)[O-])c1 (centres undefined),?,-21%,1.6µM*,-99*
COc1ccc(C(=O)Nc2cnc3ccccn3c2=O)cc1,71%,?,-3%,0
COc1ccc(-n2c(=O)c3sc4ccccc4c3n(Cc3ccccc3)c2=O)cc1,.,.,.,-8
CCOC(=O)c1[nH]c2c(c1Cc1ccccc1OC)C(=O)CC(c1ccccc1)C2 (centres undefined),.,.,.,-13
CCc1nc2scc(-c3cccs3)c2c(=O)o1,4%,?,5%,12
CCOC(=O)[C@H]1[C@H]2COc3ccc(OC)cc3[C@@H]2N2C(=O)CN(CCc3c[nH]c4ccccc34)C(=O)[C@@]12C,13µM*,?,-4%,30
NCCCCCc1nnc(SCc2ccc(F)cc2)o1,.,.,.,-13
Cc1ccc(NC(=O)C(Cc2ccccc2)NS(=O)(=O)c2ccc3c(c2)CCC(=O)N3)cc1 (centres undefined),.,.,.,-8
CCOC(=O)c1ccc(NS(=O)(=O)c2cn(C)c(C)n2)cc1,.,.,.,-12
CCn1c(SCc2ccc(F)cc2Cl)nc(=O)c2c(C(=O)OC)cc(C3CC3)nc21,.,.,.,-3
COCCCNC(=O)CSC1=Nc2ccccc2C2=NC(Cc3c[nH]c4ccccc34)C(=O)N12 (centres undefined),5%,5.2µM*,6%,96
COc1cccc(NC(=O)c2oc3ccccc3c2NC(=O)Cc2cccc(C)c2)c1,.,.,.,21
CCN(CC)c1ccc(CN(C(=O)Cc2coc3ccc(C)cc23)C2CCS(=O)(=O)C2)cc1 (centres undefined),.,.,.,10
CCCn1c(=O)c2sccc2n2c(CCCC(=O)N3CCN(c4ccccc4)CC3)nnc12,.,.,.,0
Cc1cccc(NC(=O)c2ccc(N(C)C3CCCCC3)c([N+](=O)[O-])c2)n1,?,?,14µM*,?
Nc1ncnc(N)c1N=Nc1ccccc1,?,5%,-28%,-64*
CCCCC1OC(CCc2ccccc2)CC2=C1C(=O)OC(C)(C)O2 (centres undefined),.,.,.,19
Nc1c(C(=O)c2ccc(F)cc2)sc(Nc2ccccc2F)c1S(=O)(=O)c1ccc(Br)cc1,.,.,.,-71*
O=C(NCc1cccnc1)C1CCCN(Cc2cnn(-c3ccccc3)c2-n2cccc2)C1 (centres undefined),.,12µM*,-12%,-10
COc1ccc(OC)c(NC(=S)NN2CCOCC2)c1,26%,30%,20%,-102*
Cc1nn(-c2ccccc2)c2c1C(c1ccc(O)c(O)c1)N1C(=N2)C(Nc2ccccc2)=Nc2ccccc21 (centres undefined),10µM*,10µM*,19%,-1
O=C(NCc1ccco1)c1ccc(Cl)c(S(=O)(=O)N2CCc3ccccc32)c1,?,?,?,-82*
SMILES,Pf growth 48h,Pf growth 96h,HCV inh,HCMV antiviral
COc1ccc(NC(=O)CCS(=O)(=O)c2nc(-c3ccc4c(c3)OCO4)cc(C(F)(F)F)n2)cc1OC,.,.,.,10
Cc1sc2ncnc(N/N=C/c3ccccc3O)c2c1C,2.9µM*,6%,?,-101*
O=S(=O)(NCc1c(Cl)cccc1Oc1ccccc1)c1ccc(F)cc1,9.3µM*,?,2%,-10
COc1cccc(CNc2ncnc3c2nnn3C)c1,.,.,.,-14
CCCN(c1ccc(C(C)C)cc1)S(=O)(=O)c1ccc2c(c1)oc(=O)n2CC(=O)OCC,.,.,.,-9
CC(=O)c1ccc(N2CCN(c3nc4c(S(=O)(=O)c5ccc(C)c(C)c5)nnn4c4ccc(Cl)cc34)CC2)cc1,.,.,.,23
O=C(C1CC1)N1CCc2cc(Br)cc(S(=O)(=O)NC3CCCCC3)c21,4.7µM*,?,7.1µM*,-15
